Compound activity deposited in PubChem BioAssay by National Center for Advancing Translational Sciences (NCATS).
Cycloheximide cs: affects cycloheximide protein synthesis inhibition readout, counter-screen; AID 2314; cell reporter, cycloheximide protein synthesis inhibition counterscreen; actives 12% (n = 300,000); max response, %; in the data active means max response mostly above about 13%, no sharp cut-off; inactive means mostly below about 14%; further: read at 38.3 µM for the half of the compounds with a filed dose; 0% is about no effect
FMDV inh: blocks foot and mouth disease virus. FMDV antiviral cell-based qHTS. Potency, µM (doses to about 57.9 µM), for inactives: top-dose activity change, negative = inhibition, usual class: inhibitors. actives 1.2% (n = 410,000); calls by dose curve; tested in HEK293T cells; further: read-out not given here; potency means the concentration at half of the fitted maximal effect; on the % scale 0 is the no-effect control and ±100 the full control effect; nearly all actives have a fitted effect of over 45% in size
Shiga inhibitor: blocks Shiga toxin action in Vero cells | Vero cells, Shiga toxin protein synthesis inhibition reporter | inhibition, % at 38.7 µM | actives 9.2% (n = 290,000) | AID 2315; in the data active means inhibition mostly above about 28%, no sharp cut-off; inactive means mostly below about 43%; further: 0% is about no effect
HCV inhibitor: inhibitors of hepatitis C virus infection. Huh7.5.1 HCVcc-Cre infection, luciferase reporter, 44 h. Potency, µM (series often up to 41.8 µM), inactives show at the top dose activity change, negative = inhibition, actives largely listed as inhibitors. actives 3.4% (n = 340,000). AID 651820; active means well fitted inhibition curve with a large enough effect; inconclusive means small, poorly fitted or top-dose-only effect, or another doubt; inactive means no such curve, though single readings can be large or run the other way; further: potency means the concentration at half of the fitted maximal effect; on the % scale 0 is the no-effect control and ±100 the full control effect
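Infectious HCVcc-Cre (~0.5 moi) was added to cells just after compound, with cells seeded 4 h earlier at 1,000 per well. Luciferase activity after 44 h culture reported infection; substrate was incubated 15 min at room temperature before reading.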
Lassa entry inh: Lassa virus entry inhibition; actives 1.2% (n = 300,000); Lassa virus pseudotype entry inhibition, cell reporter; AID 540256; Potency, µM (highest dose often 37.9 µM), inactives show top-dose activity change, negative = inhibition, most hits filed as inhibitors; calls by dose curve; tested in HEK293 cells; further: potency means the concentration at half of the fitted maximal effect; on the % scale 0 is the no-effect control and ±100 the full control effect; nearly all actives have a fitted effect of over 50% in size
Marburg entry inh: blocks Marburg virus binding to or entry into cells; Marburg virus pseudotyped entry inhibition, cell reporter; Potency, µM (titrated, usually from 37.8 µM), for the others: at the highest dose activity change, negative = inhibition, actives largely listed as inhibitors; actives 1.8% (n = 300,000); calls by dose curve; tested in HEK293 cells; further: potency means the concentration at half of the fitted maximal effect; on the % scale 0 is the no-effect control and ±100 the full control effect
Active calls of the source: *; u = inconclusive; x = no result shown; [ ] = dose if it differs, or a comment. A selection: hits, their analogues and other compounds. The true share with any hit is near 13%.

SMILES | Cycloheximide cs | FMDV inh | Shiga inhibitor | HCV inhibitor | Lassa entry inh | Marburg entry inh
CN(C(=O)c1ccccc1)C1c2c(ccc3ccccc23)OCC1CO (centres undefined) | 5.8 | -13.0% | -3.7 | -0.3% | x | x
CCCCNC(=O)Nc1ccc(Br)cn1 | 36.1* | 31.4% | 30.9* | u | 8.6% | 1.5%
[O-][n+]1ccccc1SC/C=C/c1ccccc1 | 25.0* | 40.4% | 95.7* | 5.2% | -7.6% | u
CC(C)NS(=O)(=O)c1cc(F)ccc1CN1C(=O)c2cccnc2C1=O | -2.6 | -20.0% | 3.8 | 11.0% | x | x
COc1ccc2[nH]cc(CCNc3ncnc4ccc(-c5ccoc5)cc34)c2c1 | x | -27.6% | x | x | x | x
Cc1ccc(-c2nc3ccccc3c(=O)n2-c2ccncc2)cc1 | 0.5 | -23.3% | -4.3 | 5.1% | -13.7% | 7.8%
Cc1cc(NC(=O)Cn2nnc3sc4c(c3c2=O)CCC(C(C)(C)C)C4)no1 (centres undefined) | -2.9 | -14.2% | -6.6 | 11.2µM* | -1.6% | -15.8%
Cc1nc(OCC(C)C)c2sc3nc4c(cc3c2n1)COC(C)(C)C4 | 20.1* | -9.7% | 60.5* | -5.9% | -6.8%[46.1 µM] | -0.5%[46.1 µM]
COc1ccc(-c2nc(CN3CCN(C(=O)c4ccco4)CC3)c(C)o2)c(F)c1 | -3.7 | -18.6% | -4.4 | -22.1% | 3.8% | 1.0%
CC(=O)Oc1ccc(-c2csc(Nc3ccc(Cl)cn3)n2)cc1 | 41.7* | 22.9% | 39.3* | 11.2µM* | x | x
CCOC(=O)C1CCN(Cc2cccc(OCc3ccccc3)c2)CC1 | -4.5 | -12.4% | -3.9 | 2.5% | x | x
O=C(Nc1scc(-c2ccccc2)c1C(=O)O)c1ccco1 | 30.9* | 23.0% | 62.9* | 7.1% | 0.0% | -10.1%[46.1 µM]
Cc1nc(C)c(-c2csc(Nc3ccccn3)n2)s1 | 48.8* | -23.8% | 112.4* | 8.91µM* | x | x
CCn1ccc2c(OCC(=O)Nc3ccccc3C(F)(F)F)cccc2c1=O | x | 31.6µM* | x | x | u | x
O=C(c1ccc2c(c1)CCC2)N1CCN(Cc2c(F)cccc2Cl)CC1 | x | -27.6% | x | x | x | x
O=C(c1ccc(COc2ccccc2Br)o1)N1CCCCCC1 | 26.4* | -1.6% | 31.6* | -26.3% | 10.4% | -3.7%
O=C(CS(=O)(=O)c1ccccc1)Nc1ccc(Br)cn1 | 19.4* | 34.0% | 26.3* | 16.1% | 28.0% | -5.4%
Cc1c(C(=O)Nc2ccncc2)oc2ccccc12 | 34.8* | -9.3% | 51.6 | u | -1.5% | -3.9%
O=C(CCc1nc2sc3c(c2c(=O)[nH]1)CCCC3)NCCOc1ccccc1 | x | 1.5% | x | u | u | 19.7%
Cc1ccc(-c2nc(NCC3CCCO3)sc2C)cc1 (centres undefined) | 32.3* | 61.9% | 68.8* | -3.4% | x | x
COC(=O)[C@](O)(c1ccc(NC(=O)c2ccco2)c(OC)c1)C(F)(F)F | x | x | x | x | x | 5.6%[46.1 µM]
Cc1cccc(CNc2ncc(-c3cccc([N+](=O)[O-])c3)n2C)c1 | -3.2 | -15.5% | -15.4 | -19.5% | -1.6% | u
COc1ccc(N2C(=O)CSC2c2ccccc2)cc1 (centres undefined) | 11.9 | 0.8% | -4.2 | -4.4% | -14.3%[46.1 µM] | -16.9%[46.1 µM]
CCCCC(=O)Nc1ccc(NC(=O)C2CC2)cn1 | 10.6 | 51.6% | 33.0 | -8.6% | -0.7% | 9.2%[46.1 µM]
Cc1cc(C)c(S(=O)(=O)Nc2cccc(-c3cn4ccccc4n3)c2)c(C)c1 | x | 42.2% | x | x | u | x
SMILES | Cycloheximide cs | FMDV inh | Shiga inhibitor | HCV inhibitor | Lassa entry inh | Marburg entry inh
COc1ccc(N(CC(O)Cn2c(C)nc3ccccc32)S(=O)(=O)c2ccccc2)cc1 (centres undefined) | 2.8 | 9.0% | 2.2 | -0.7% | -6.6% | u
Cc1c(C(=O)Nc2ccccn2)oc2ccccc12 | 46.7* | -2.4% | 109.1* | -10.6% | -7.5% | u
O=C(c1cnn2c1NC(c1ccc(Br)cc1)CC2C(F)(F)F)N1CCN(C23CC4CC(CC(C4)C2)C3)CC1 (centres undefined) | -3.7 | u | -2.8 | -5.8% | 1.8% | 16.4µM*
O=C(c1ccc(COc2ccccc2Br)cc1)N1CCCCC1 | 34.4* | -17.4% | 49.5* | u | -5.2% | 17.8%
Cc1ccc2nc(N3C(=O)C(O)=C(C(=O)c4ccco4)C3c3ccc(C)o3)sc2c1 (centres undefined) | 31.4* | 13.2% | 80.3* | -4.3% | 2.6% | -28.6%[46.1 µM]
COc1nc(C)nc2c1sc1nc3c(cc12)COC(C)(C)C3 | 34.2* | 8.3% | 58.3 | 14.4% | -16.8% | u
Cc1ccc(NC(=O)c2oc3ccccc3c2C)nc1 | 63.3* | 15.2% | 88.2* | -28.7% | -23.1%[46.1 µM] | u
COc1cc(/C=N/O)ccc1OCc1ccccc1Cl | 47.6* | 27.6% | 85.7* | 17.7% | u | u
O=C(Cc1ccc2c(c1)OCCO2)c1c(O)cc(O)cc1O | 32.3* | x | 57.4* | 9.2% | u | 11.4%
CSc1nc2nc(C(F)(F)F)cc(-c3ccccc3)n2n1 | -0.5 | u | -4.5 | -17.6% | -1.4% | -10.5%[46.1 µM]
Cc1sc2nc(C(C)C)nc(SCC(=O)NCc3ccco3)c2c1C | 32.0* | x | 45.0 | u | -1.0% | -21.6%
COc1ccc(OC)c(C2=NO[C@@](CC(=O)O)(C(=O)Nc3ccc4c(c3)OCCO4)C2)c1 | 64.6* | -10.7% | 76.8* | -6.4% | 16.2%[46.1 µM] | 0.5%[46.1 µM]
Cc1nnc(N2C(=O)C(O)=C(C(=O)c3ccco3)C2c2cccc3ccccc23)s1 (centres undefined) | 1.0 | -5.5% | 36.7* | 13.7% | 10.5%[46.1 µM] | -2.9%[46.1 µM]
Cc1ccnc(Nc2nc(-c3sc(C)nc3C)cs2)c1 | x | -8.7% | x | 8.91µM* | 14.9%[46.1 µM] | 5.62µM*
Nn1c(COc2cccc(Cl)c2)nc2ccccc2c1=O | 38.2* | 2.8% | 74.7* | -0.8% | 5.1% | 7.0%
CN(C)CCCOc1ccc2c(c1)Sc1ccccc1CC2=O | 20.9* | -18.5% | 23.0 | 10µM* | 9.7% | u
Cc1ccc(C(=O)Nc2ccc(N3CCN(S(C)(=O)=O)CC3)cc2)cc1C | 9.6 | -7.0% | 27.3 | -1.0% | u | -0.7%[46.1 µM]
COc1ccc(CNC(=O)C[C@H]2C[C@H](C(=O)N3CCCCC3)[C@@]3(C)c4[nH]c5cc(-c6ccco6)ccc5c4CCN3C2=O)cc1OC | x | -32.3% | x | u | x | 0.3%
CCc1nc(OCc2ccco2)c2sc3nc4c(cc3c2n1)COC(C)(C)C4 | 4.3 | u | 5.4 | u | -26.1% | u
CN(CC(=O)Nc1cccc(F)c1)S(=O)(=O)c1ccc2c(c1)n(C)c(=O)c(=O)n2C | x | 9.9% | x | x | 19.7%[46.1 µM] | -0.2%[46.1 µM]
CCCNC(=O)c1nn2cc(Br)cnc2c1Cl | 20.1 | 0.0% | -2.1 | -5.3% | 6.2% | u
CN(C)CCOC(=O)c1ccc(COc2ccccc2Br)o1 | -5.9 | 8.0% | 2.1 | 11.7% | x | x
